An excerpt weighted towards active compounds, which were near 21% of everything screened.
Shiga inhibitor: inhibitors of Shiga toxin in Vero cells | Vero cells, Shiga toxin protein synthesis inhibition reporter | inhibition, % at 38.7 µM | hit rate 9.2% among 290,000; in the data active = inhibition mostly above about 28%, no sharp cut-off; inactive = mostly below about 43%; also: 0% is about no effect
Pf growth 96h: P. falciparum growth inhibition at 96 hours. hit rate 6.9% among 320,000. AID 504834. P. falciparum luciferase reporter growth, 96 h. Potency, µM (titrated, usually from 28.7 µM), without a hit: top-dose activity change, negative = inhibition, usual class: inhibitors; also: potency is read from the fitted curve at half-maximal effect; % is scaled to controls: 0 for no effect and ±100 for the full control effect
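96 h incubation, 37 C, 5% CO2, of luciferase-reporter P. falciparum-infected RBCs (2% hematocrit, 0.05% parasitemia final) with test compounds; endpoint luminescence.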
HCMV antiviral: inhibitors of human cytomegalovirus | HFF cells, HCMV-luciferase reporter, 72 h; active compounds read low | hit rate 4.5% among 410,000 | activity change, negative = inhibition, % at 57.5 µM; in the data active = activity change below about -60%; inconclusive = no clear call, values can overlap the other calls; inactive = above about -39%; also: % is scaled to controls: 0 for no effect and ±100 for the full control effect
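Compounds were evaluated in HFFs infected with an HCMV luciferase reporter virus (MOI 1 PFU/cell). Luciferase in lysates collected 72 h post infection served as the replication measure.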
Cycloheximide cs: counter-screen hit for Shiga toxin inhibitors, cycloheximide; max response, %; hit rate 12% among 300,000; cell reporter, cycloheximide protein synthesis inhibition counterscreen; in the data active = max response mostly above about 13%, no sharp cut-off; inactive = mostly below about 14%; also: read at 38.3 µM for the half of the compounds with a filed dose; 0% is about no effect
Pf growth 48h: P. falciparum growth inhibition at 48 hours (one generation). Potency, µM (titrated, usually from 28.7 µM), for inactives: at the highest dose activity change, negative = inhibition, usual class: inhibitors. P. falciparum luciferase growth in erythrocytes, 48 h. hit rate 5.9% among 310,000. AID 504832; also: potency is read from the fitted curve at half-maximal effect; % is scaled to controls: 0 for no effect and ±100 for the full control effect
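Firefly luciferase activity from engineered P. falciparum reports growth; inhibitors lower the luminescent signal. Cultures contained 2% hematocrit erythrocytes at 0.1% final parasitemia.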
HCV inhibitor: inhibitors of hepatitis C virus infection | Huh7.5.1 HCVcc-Cre infection, luciferase reporter, 44 h | Potency, µM (doses to about 41.8 µM), inactives show top-dose activity change, negative = inhibition, hits mostly inhibitors | hit rate 3.4% among 340,000 | AID 651820; also: potency is read from the fitted curve at half-maximal effect; % is scaled to controls: 0 for no effect and ±100 for the full control effect
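Compounds are dispensed onto cells plated 4 h earlier at 1,000 per well, with HCVcc-Cre virus (about 0.5 moi) added next. Following 44 h of culture, luminescent signal is measured for 15 sec after 15 min with substrate at room temperature.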
An asterisk follows results filed as active; u = inconclusive; x = no result given; + = active, no number; [ ] = remark or other dose. Unless noted, calls follow the shape of the dose curve; as a rule, active = well fitted inhibition curve with a large enough effect; inconclusive = small, poorly fitted or top-dose-only effect, or another doubt; inactive = no such curve, though single readings can be large or run the other way.

SMILES	Shiga inhibitor	Pf growth 96h	HCMV antiviral	Cycloheximide cs	Pf growth 48h	HCV inhibitor
Cc1ccccc1N1CCN(C(=O)CN2C(=O)c3ccccc3C2=O)CC1	198*	x	5	38*	29%	5%
CCOC(=O)C1CCN(C(=O)c2ccc3c(c2)N=C(CC)c2cc(C)ccc2S3)CC1	x	x	-9	x	x	x
N/C(=N\OC(=O)c1ccc(Cl)c([N+](=O)[O-])c1)c1ccccn1	141*	u	-63*	72*	72%	u
Cc1ccc(C)c(N2CCN(C(=O)c3ccc(NC4=NC5CS(=O)(=O)CC5S4)cc3)CC2)c1 (stereo unspecified)	-3	10µM*	-8	-5	-1%	8%
CC(C)[C@H](NC(=O)c1ccccc1F)C(=O)NC1CCCCCCC1	x	x	5	x	x	6%
Cc1nn(CC(=O)c2ccc3c(c2)OCCO3)c(=O)c(C#N)c1C	x	x	-34	x	x	6%
C=CCNC(=O)Nc1ccc2nc(C)sc2c1	24	u	u	14	62%	15%
Cc1ccc(N(C(=O)Cc2c[nH]c3ccccc23)C(C(=O)NC2CCCCC2)c2ccco2)cc1 (stereo unspecified)	11	u	u	-2	10µM*	u
Cc1ccc(-c2cn(-c3ccccc3)c(SCC(=O)NC3CCS(=O)(=O)C3)n2)cc1C (stereo unspecified)	+	108%	-2	53*	97%	12%
O=c1[nH]c2ccc(N/C(=N/S(=O)(=O)c3ccccc3)c3ccccc3)cc2[nH]1	-4	4.1µM*	0	-2	-8%	0%
O=C(Cn1cc(C(F)(F)F)cc(Cl)c1=O)NCc1ccc(Cl)cc1	22	6%	16	11	12%	17%
COc1ccc2cc(CCNC(=O)c3cccs3)c(=O)[nH]c2c1	54*	31%	165	48*	u	3%
O[C@@H]1CN(C2CCN(Cc3ccccc3)CC2)CC[C@H]1N1CCCCCC1	x	x	5	x	x	u
COC(=O)CNC(=O)CCc1nnc(C2(c3ccc(Cl)cc3)CCC2)o1	39*	7%	21	45*	-10%	12%
O=C(CCS(=O)(=O)c1ccccc1Cl)NCCC1=CCCCC1	61*	62%	51	35*	43%	18%
O=C(OCc1nnc(-c2ccccc2)o1)c1ccc(Br)o1	x	1%	-9	x	31%	4%
CCCNC(=O)COc1coc(CN2CCN(c3ccccc3)CC2)cc1=O	-7	u	-24	1	11%	-22%
Cc1oc2ccc(NS(=O)(=O)c3cccc4cccnc34)cc2c1C(=O)OC(C)C	-16	19%	u	-1	7%	10%
Cc1cc(C)n(-c2nc3ccccc3c(=O)n2OCC(=O)OCc2ccccc2)n1	36	u	u	15*	1.5µM*	u
Cc1ccc2nc(N)[nH]c(=O)c2c1Sc1ccncc1	x	2.1µM*	x	x	4.8µM*	x
Cc1cccc(-n2ncc3c2CCCC3NC(=O)CCc2ccncc2)c1C (stereo unspecified)	-5	u	0	-4	5%	u
O=c1c(F)cn(C2CCCO2)c(=O)n1Cc1ccc(Cl)cc1 (stereo unspecified)	-2	57%	3	-3	30%	14%
COc1ccccc1S(=O)(=O)Cc1ccc(C(=O)N2CCN(c3cccc(Cl)c3)CC2)o1	-3	4%	-67*	11	12µM*	13µM*
Cc1cc(NC(=O)COC(=O)C2COc3ccccc3O2)no1 (stereo unspecified)	7	10µM*	23	1	38%	0%
COC(=O)CCCNC(=O)CCc1nnc(-c2ccc(-c3ccccc3)cc2)o1	x	x	-21	x	x	u
COc1cc(-c2nnc(CSc3nnc(Nc4ccc(C(C)C)cc4)s3)o2)cc(OC)c1OC	48	u	41	19*	-22%	7.1µM*
CC(=O)Nc1ccc(S(=O)(=O)N(C)CC(=O)N/N=C/c2ccncc2)cc1	-1	70%	-20	-9	-27%	-7%
O=C1c2ccccc2C(=O)N1Cc1nc2ccccc2o1	18	-27%	44	-1	7%	18%
CCCn1c(SCc2nc(-c3ccccc3OCC)no2)nnc1-c1ccc(Cl)cc1	x	x	-14	x	x	x
Cc1cc(N)c2ccccc2[n+]1CCCCCCCCCC[n+]1c(C)cc(N)c2ccccc21	x	-100%[12.8 µM]	x	x	0.18µM*	x

Screening data from PubChem BioAssay.
